# Screening data from PubChem BioAssay.
# IkB signaling: inhibitors of IkB signaling in ABC-DLBCL cells; 110,000 compounds, 0.04% hits; ABC-DLBCL IkBa-CBG/CBR dual luciferase ratio, 4 h; response scale: scaled: untreated 0%, proteasome inhibitor 100%; Potency, µM (series often up to 57.1 µM), for inactives: top-dose IkBa stabilization activation; active = well fitted curve in the direction sought with a large enough effect in the signal ratio, not every such curve was filed as active; inconclusive = small, poorly fitted or top-dose-only effect, or a change in a side signal; the % refers to the signal ratio;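 also: the direction sought is a rising ratio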
#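 In this assay, an IκBα–CBG68 fusion accumulates when IKK-driven degradation is blocked; native CBR normalizes for cell number. OCI-Ly3 cells were treated 4 h with compound and doxycycline, then green and red light read after Chroma-Glo addition.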
# Hsp90 Hop PPI: changes Hsp90-Hop TPR2A binding signal, up or down. AlphaScreen TPR2A-His6 binding biotin-Hsp90 C-terminal peptide. Potency, µM (doses to about 57 µM), inactives show at the highest dose activity change, negative = inhibition. 71,000 compounds, 0.44% hits. AID 595; active = well fitted curve in either direction with a large enough effect; inconclusive = small, poorly fitted or top-dose-only effect, or another doubt; also: % is scaled to controls: 0 for no effect and ±100 for the full control effect
# TSHR ag: activates the human thyroid stimulating hormone receptor; HEK293-CNG-TSHR cells (CNG channel as cAMP sensor), membrane potential dye, cAMP; 73,000 compounds, 0.48% hits; Potency, µM (series often up to 57.1 µM), for the others: top-dose activation, usual class: activators; P16473; active = well fitted activation curve with a large enough effect in the main read-out, with a control signal flat, not every such curve was filed as active; inconclusive = small, poorly fitted or top-dose-only effect, or a change in a side signal; inactive = no such curve, though single readings can be large or run the other way; % of control where 0% means no effect;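 also: the control signal comes from parental cells without the receptor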
# Target sequence (P16473 whole entry, looked up): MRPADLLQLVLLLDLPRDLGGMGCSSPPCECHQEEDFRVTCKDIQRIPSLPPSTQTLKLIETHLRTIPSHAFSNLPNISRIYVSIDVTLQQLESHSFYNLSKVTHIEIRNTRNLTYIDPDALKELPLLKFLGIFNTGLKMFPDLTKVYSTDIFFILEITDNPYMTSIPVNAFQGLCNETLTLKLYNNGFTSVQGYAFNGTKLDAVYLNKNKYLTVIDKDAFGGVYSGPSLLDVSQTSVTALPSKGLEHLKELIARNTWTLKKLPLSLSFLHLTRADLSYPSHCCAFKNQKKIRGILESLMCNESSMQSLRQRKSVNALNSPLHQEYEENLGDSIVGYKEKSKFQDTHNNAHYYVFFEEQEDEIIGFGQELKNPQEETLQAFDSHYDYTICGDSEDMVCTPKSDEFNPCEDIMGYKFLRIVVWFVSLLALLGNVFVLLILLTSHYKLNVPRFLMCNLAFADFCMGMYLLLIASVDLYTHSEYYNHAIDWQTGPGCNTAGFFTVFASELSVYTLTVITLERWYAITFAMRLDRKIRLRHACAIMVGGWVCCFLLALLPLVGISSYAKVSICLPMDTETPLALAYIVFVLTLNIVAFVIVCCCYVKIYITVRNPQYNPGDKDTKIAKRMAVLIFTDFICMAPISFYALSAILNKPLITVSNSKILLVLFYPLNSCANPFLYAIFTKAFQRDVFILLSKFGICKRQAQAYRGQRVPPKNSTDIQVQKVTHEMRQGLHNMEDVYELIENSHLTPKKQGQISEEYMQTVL
#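 HEK 293 cells stably expressing TSHR and a modified CNG channel, with CNG-only parental cells as counterscreen, were preloaded 60 min at room temperature with membrane potential dye containing 100 uM RO 20-1724. Compound exposure was 30 min, and depolarization was read as fluorescence at 590 nm.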
# HEK293 cAMP cs: counter-screen for TSHR agonists: cAMP increase in parental HEK293. parental HEK293 CNG cAMP sensor, membrane potential fluorescence. Potency, µM (series often up to 57.1 µM), for inactives: top-dose activation, hits mostly activators. 73,000 compounds, 2.5% hits; active = well fitted activation curve with a large enough effect; inconclusive = small, poorly fitted or top-dose-only effect; inactive = no such curve, though single readings can be large or run the other way; also: % of control where 0% means no effect; nearly all actives have a fitted effect of over 55% in size
#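 Parental HEK 293 cells stably expressing a cAMP-gated CNG channel were loaded with membrane potential dye containing 100 uM RO 20-1724 for 60 min. Compound added for 30 min; depolarization read as fluorescence intensity at 590 nm.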
# CRE-bla Fsk: modulators of forskolin-stimulated CRE signaling in CHO cells; CHO CRE-bla reporter (cAMP response element driving beta-lactamase), forskolin EC10, beta-lactamase ratio; Potency, µM (top dose mostly 38.2 µM), for inactives: at the top dose activity change, negative = inhibition, most hits filed as activators; 71,000 compounds, 2.5% hits; AID 662; active = well fitted activation curve with a large enough effect in the signal ratio, with a control signal flat, not every such curve was filed as active; inconclusive = small, poorly fitted or top-dose-only effect, or effect the other way, or a change in a side signal; the % refers to the signal ratio; also: % of control where 0% means no effect
#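 CRE-bla CHO reporter cells treated with compound titration plus EC10 NKH 477 (water-soluble forskolin), incubated 3 h at 37 °C; CCF4 loading 2 h at room temperature, 460/530 nm emission ratio read, AC50 values derived for positive or negative modulators.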
# Starred values were filed as active, the others as inactive; ? = inconclusive; . = no result shown; ! = a repeat was not active; [ ] = another dose, or the depositor's remark. The list is not random: actives were taken first. Their share in the collection is about 3.5%. Potency is read from the fitted curve at half-maximal effect.
SMILES,IkB signaling,Hsp90 Hop PPI,TSHR ag,HEK293 cAMP cs,CRE-bla Fsk
COc1ncc2nc(-c3ccc(Cl)cc3)c(=O)n(CCc3ccccc3)c2n1,-1.1%[11.4 µM],-2.2%,-3.3%,-2.3%,?
CCOC(=O)c1oc2ccccc2c1NC(=O)c1cccc(OC)c1OC,3.0%,?,4.5%,25.1%,3.98µM*
COCCn1c(=O)c(-c2cccs2)nc2cnc(OC)nc21,1.5%[11.4 µM],-1.2%,9.0%,7.3%,2.51µM*
COc1ccc2c(c1OC)C(=O)OC2[C@H]1c2c(cc3c(c2OC)OCO3)CCN1C (stereo partly drawn),-0.7%[11.4 µM],-10.3%,12.3%,14.9%,31.6µM*!
COC(=O)c1[nH]c2cc(C)ccc2c1NC(=O)CN1CCc2cc(OC)c(OC)cc2C1,?,-7.8%,4.1%,3.8%,2µM*
C[C@H]1[C@H](O)[C@@H](C)C=CC=CC=CC=CC=CC=CC=C[C@H](O[C@@H]2O[C@@H](C)[C@H](O)[C@@H](N)[C@@H]2O)C[C@@H]2O[C@](O)(C[C@@H](O)C[C@@H](O)[C@@H](O)CC[C@@H](O)C[C@@H](O)CC(=O)O[C@H]1C)C[C@H](O)[C@H]2C(=O)O,-0.4%[11.4 µM],-3.7%[11 µM],10.5%[11.4 µM],12.1%[11.4 µM],-0.2%[7.6 µM]
Cn1c(=O)c2c(ncn2CCSS(=O)(=O)O)n(C)c1=O,0.7%[11.4 µM],-1.1%[11 µM],-1.8%[11.4 µM],2.3%[11.4 µM],3.7%[7.6 µM]
COC(=O)[C@@]1(Cc2ccc(F)cc2)[C@H]2c3cc(C(=O)N4CCCC4)n(CCF)c3C[C@H]2CN1C(=O)c1ccccc1,.,-6.6%,?,?,-18.7%
c1ccc([C@@H]2CN3CCSC3=N2)cc1,1.1%[25.6 µM],-3.2%[26 µM],7.8%,8.6%[25.6 µM],3.0%[17.1 µM]
Cc1ccccc1-c1nc(NCCN2CCOCC2)c2ccccc2n1,3.2%[11.4 µM],-10.6%,-0.3%,-11.5%,-23.3%
COc1ccc(-c2noc(-c3ccc(NCC4CCCO4)c([N+](=O)[O-])c3)n2)cc1 (stereo not drawn),-2.2%,.,.,.,.
CCOc1ccc(C2C=C(c3cccc(OC)c3)Nc3nnnn32)cc1 (stereo not drawn),1.8%,.,.,.,.
CCOc1ccccc1NC(=O)NCc1ccc2c(c1)CCN2C(=O)c1ccccc1,0.7%,.,.,.,.
Nc1ncnc2c1ncn2[C@@H]1CCCO1,6.4%,-8.8%,-14.6%,11.9%,-1.7%
CC(=O)c1cc2c(cc1NC(=O)CN1CCN(c3cccc(C(F)(F)F)c3)CC1)OCO2,-0.3%,6.3%,?,15.8µM*,6.2%
COc1ncc2nc(-c3cc(F)cc(F)c3)c(=O)n(CCc3ccccc3)c2n1,0.7%[11.4 µM],6.8%,3.7%,11.9%,10µM*
COc1ccc(OC)c(CCNC(=O)CCn2c(=O)c3cccn3c3cccnc32)c1,0.9%,.,.,.,.
CCCc1nc(N)c(C#N)c(-c2ccco2)c1CC,0.5%,2.2%,?,?,7.94µM*
COC(=O)[C@@]1(Cc2ccc(OC)cc2)[C@H]2c3cc(C(=O)N4CCCC4)n(C[C@H](O)CO)c3C[C@H]2CN1C(=O)c1ccccc1,.,-2.1%,3.2%,5.3%,-11.6%
COc1ccc2c(c1)c(=O)oc1cc(OCC(=O)N3CCCC(C)C3)ccc12 (stereo not drawn),?,2.0%,?,31.6µM*,?
COc1ccc(C(=O)N(Cc2cc(OC)c(OC)c(OC)c2)CC2CCCO2)cc1 (stereo not drawn),0.1%,.,.,.,.
Cc1nnsc1NC(=O)OCC(C)C,?,-7.5%,?,12.6µM*,?
COc1ccc(-c2csc(/C(C#N)=C(\O)CSc3nccn3C)n2)cc1OC,-4.6%,-18.5%,-3.5%,8.9%,6.31µM*
O=C(c1ccco1)N1CCCC(c2nc(-c3ccc(S(=O)(=O)NCc4ccccc4)cc3)no2)C1 (stereo not drawn),?,-7.0%,?,25.1µM*,?
Cc1ccc2nc3c(cc(C#N)c(=O)n3-c3nnc(SCc4ccc(F)cc4)s3)c(=O)n2c1,-1.8%,.,.,.,.
SMILES,IkB signaling,Hsp90 Hop PPI,TSHR ag,HEK293 cAMP cs,CRE-bla Fsk
COc1ccccc1N(CCC#N)C(=O)CSc1ccc2c(c1)OCCO2,1.1%,-3.3%,25.1µM*,5.5%,-6.7%
CC(=O)c1sc(NC(=O)C2(F)C(F)(F)C(F)(F)C(F)(F)C(F)(F)C2(F)F)nc1C,?,-3.3%,?,12.6µM*,-14.8%
O=C(Nc1ccc(F)cc1)C1CCCCC1,-0.4%,1.4%,11.3%,11.7%,-12.0%
COC(=O)c1cc2sccc2n1CC(=O)Nc1cc(Cl)ccc1OC,-1.8%,.,.,.,.
O=C(c1ccccc1F)N1CCN(c2ccccc2F)CC1,-0.4%,-0.1%,-2.6%,1.7%,14.2%
COC(=O)c1cccc(Nc2nc3ccccc3nc2C)c1,-3.9%,20.2%,?,31.6µM*,?
COC(=O)[C@@]1(Cc2ccc(F)cc2)[C@H]2c3cc(C(=O)N4CCCC4)n(Cc4cc(F)cc5c4OCOC5)c3C[C@H]2CN1C(=O)c1ccccc1,.,-10.9%,?,?,?
c1ccc(COn2nnc3ccccc32)c(COn2nnc3ccccc32)c1,?,6.7%,?,25.1µM*,?
CCC(C(=O)Nc1cc(C)nn1-c1nc(C)cc(C)n1)c1ccccc1 (stereo not drawn),0.2%,-0.3%,?,15.8µM*,12.6µM*
CCc1c(C(C)O)oc2ccc3c(C)cc(=O)oc3c12 (stereo not drawn),-2.9%,-4.1%[11 µM],6.6%[11.4 µM],3.3%[11.4 µM],3.16µM*
N#C/C(=C\c1ccc(O)c(O)c1)C(=O)NCCCc1ccccc1,?,5.01µM*!,8.3%,-9.0%,?
Nc1[nH]c(=O)nc2c1ncn2[C@H]1O[C@@H](CO)[C@@H](O)[C@@H]1O,1.5%[11.4 µM],-3.3%[11 µM],21.5%[11.4 µM],4.2%[11.4 µM],3.0%[7.6 µM]
O=C(Nc1c(C(=O)N2CCN(c3ccccc3F)CC2)oc2ccccc12)c1ccc(Br)o1,3.1%,.,.,.,.
CCOC(=O)Cc1c(C)c2ccc(N(CC)CC)cc2oc1=O,2.6%,25.1µM*,10.5%,27.9%,?
CCCCc1cc(=O)oc2cc(C)c3c(C)coc3c12,-2.7%,.,.,.,.
NCCNCCNCCNCCN,-2.5%,5.01µM*,4.8%,23.0%,2.9%
